Experimental data published in PubChem BioAssay (NCATS).
Results filed as inconclusive are left out. Calls of active or inactive are those of the source. The call rests on the fitted dose curve; in most records, active means well fitted curve in the direction sought with a large enough effect; inconclusive means small, poorly fitted or top-dose-only effect, or another doubt; inactive means no such curve, though single readings can be large; an effect the other way counts as inactive or inconclusive.

Columns and labels:
[1] = target: Calcium and integrin-binding protein 1 (Homo sapiens) (UniProt Q99828); assay: Primary qHTS for Identification of Calcium Integrin Binding Protein 1 (CIB1) Competitor (AID 1508620);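 further: GST tagged CIB1 binding a fluorescein labelled alphaIIb integrin peptide tracer; top concentration of the series differs between compounds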
In short: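 CIB1-GST (1 uM final) and compound incubated 15 min at room temperature before adding FITC-alphaIIb peptide tracer (100 nM final). Competition for binding read by fluorescence polarization (ex 480, em 540) after another 15 min at room temperature.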

[2] = Primary qHTS for inhibitors of nuclear receptor binding SET domain protein 2 (NSD2) in an isogenic RCH-ACV NSD2 p.E1099K mutant (9B) (AID 1645876); further: nearly all actives have a fitted effect of over 70% in size
[3] = Primary qHTS for inhibitors of nuclear receptor binding SET domain protein 2 (NSD2) in an RCH-ACV wild type WT cells (2C) (AID 1645877); further: nearly all actives have a fitted effect of over 70% in size

Measured: Potency

Sequence of Calcium and integrin-binding protein 1 (Homo sapiens) (Q99828 whole entry, looked up): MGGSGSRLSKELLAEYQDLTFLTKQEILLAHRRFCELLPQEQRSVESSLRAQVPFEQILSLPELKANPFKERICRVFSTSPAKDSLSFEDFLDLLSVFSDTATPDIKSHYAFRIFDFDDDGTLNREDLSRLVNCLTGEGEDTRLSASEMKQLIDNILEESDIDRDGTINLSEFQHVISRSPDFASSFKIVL

C[C@]1(OC(=O)/C=C/c2ccccc2)C[C@@H](O)[C@]2(O)C=CO[C@@H](O[C@@H]3O[C@H](CO)[C@@H](O)[C@H](O)[C@H]3O)[C@@H]21
inactive: all assays above

C[C@@H]1O[C@@H](O[C@H]2[C@@H]3C=CO[C@@H](O[C@@H]4O[C@H](CO)[C@@H](O)[C@H](O)[C@H]4O)[C@@H]3[C@@]3(CO)O[C@@H]23)[C@H](O)[C@H](O)[C@H]1OC(=O)/C=C/c1ccc(O)cc1
inactive: all assays above

CCC1OC(=O)C(C)CC(C)C(=O)/C(C)=C/C(C)C(=O)/C=C/C1(C)O (configuration not stated)
inactive: all assays above

CC1C(=O)OCC2=CC[N+]3([O-])CCC(OC(=O)C(C)(O)C1(C)O)C23 (configuration not stated)
inactive: all assays above

NC1Nc2ccccc2C1(N)CC1NC(=O)C(Cc2ccccc2)NC(=O)C(Cc2ccccc2)NC1=O (configuration not stated)
inactive: all assays above

C=C1CCC2[C@](C)(CO)CCC[C@@]2(C)[C@@H]1CCC1=CCOC1=O (some centres not stated)
inactive: all assays above

COc1cc(C(C)=O)ccc1O[C@@H]1O[C@H](CO)[C@@H](O)[C@H](O)[C@H]1O
inactive: all assays above

CC1(C)OC(=O)C=C[C@@]2(C)C1CC(=O)[C@]1(C)C2CC[C@@]2(C)[C@H](c3ccoc3)OC(=O)[C@H]3O[C@]321 (some centres not stated)
inactive: all assays above

CC(C)=CCC[C@](C)(O[C@@H]1O[C@H](CO[C@@H]2O[C@@H](CO)[C@H](O)[C@H]2O)[C@@H](O)[C@H](O)[C@H]1O)[C@H]1CC[C@]2(C)[C@@H]1[C@H](O)C[C@@H]1[C@@]3(C)CC[C@H](O[C@@H]4O[C@H](CO)[C@@H](O)[C@H](O)[C@H]4O[C@@H]4O[C@H](CO)[C@@H](O)[C@H](O)[C@H]4O)C(C)(C)[C@@H]3CC[C@]12C
inactive: all assays above
